Tests used:
Experiment in all cases: DAPPL (digital affinity profiling via proximity ligation, sequencing); 10 mM Tris-HCl pH 7.5, 50 mM NaCl, 1 mM DTT, 4% glycerol, room temperature, 30 min; GST-TFs on glutathione beads, 16-mer random dsDNA library, 0.1% formaldehyde crosslink after washing; high values mean tight binding
Conditions in all cases: protein: recombinant; tags: N-terminal GST; dsDNA, one strand shown
ELK3 = biological target: T1, ELK3 (Homo sapiens, UniProt P41970 1-407)
T1 sequence: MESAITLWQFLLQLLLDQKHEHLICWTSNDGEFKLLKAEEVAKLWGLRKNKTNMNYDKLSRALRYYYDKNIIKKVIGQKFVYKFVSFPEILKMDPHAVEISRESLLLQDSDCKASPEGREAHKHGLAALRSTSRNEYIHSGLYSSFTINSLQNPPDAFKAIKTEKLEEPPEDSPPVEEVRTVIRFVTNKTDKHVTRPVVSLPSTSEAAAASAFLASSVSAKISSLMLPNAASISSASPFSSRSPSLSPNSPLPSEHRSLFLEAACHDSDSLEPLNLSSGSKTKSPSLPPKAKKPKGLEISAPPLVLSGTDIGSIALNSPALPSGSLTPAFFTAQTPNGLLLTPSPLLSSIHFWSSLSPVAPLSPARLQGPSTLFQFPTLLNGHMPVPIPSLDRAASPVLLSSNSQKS
Procedure, shortened: (§1)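 Human transcription factors were made in yeast as GST fusions, captured on glutathione beads and barcoded with DNA. With a tag-only sample included, the pool was incubated with 200 nmole of a random double-stranded 16-mer DNA library in Tris/NaCl/DTT/glycerol buffer at room temperature for 30 min, then crosslinked with 0.1% formaldehyde after washing, ligated by proximity, amplified and sequenced. For binding signal, each hexamer's read frequency for a factor is divided by its frequency for the tag-only sample.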

ETV5 = ETV5 (Homo sapiens, UniProt P41161 1-510)
Procedure, shortened: as §1

ELK4 = biological target: T2, ELK4 (Homo sapiens, UniProt P28324-2 1-405)
T2 sequence: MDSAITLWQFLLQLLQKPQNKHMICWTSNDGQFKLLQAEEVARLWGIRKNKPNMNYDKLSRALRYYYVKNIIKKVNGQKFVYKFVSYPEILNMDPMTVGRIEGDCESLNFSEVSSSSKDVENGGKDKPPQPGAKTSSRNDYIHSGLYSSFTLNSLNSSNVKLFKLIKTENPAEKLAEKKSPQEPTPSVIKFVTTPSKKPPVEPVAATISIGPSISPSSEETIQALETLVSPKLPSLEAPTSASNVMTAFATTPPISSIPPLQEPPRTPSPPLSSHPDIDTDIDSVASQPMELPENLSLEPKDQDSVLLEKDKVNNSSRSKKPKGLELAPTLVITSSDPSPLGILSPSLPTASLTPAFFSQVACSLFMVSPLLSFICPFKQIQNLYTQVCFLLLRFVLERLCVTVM
Procedure, shortened: as §1

ETV1 = ETV1 (Homo sapiens, UniProt P50549 1-477)
Procedure, shortened: as §1

ETV3L = biological target: T3, ETV3L (Homo sapiens, UniProt Q6ZN32 1-361)
T3 sequence: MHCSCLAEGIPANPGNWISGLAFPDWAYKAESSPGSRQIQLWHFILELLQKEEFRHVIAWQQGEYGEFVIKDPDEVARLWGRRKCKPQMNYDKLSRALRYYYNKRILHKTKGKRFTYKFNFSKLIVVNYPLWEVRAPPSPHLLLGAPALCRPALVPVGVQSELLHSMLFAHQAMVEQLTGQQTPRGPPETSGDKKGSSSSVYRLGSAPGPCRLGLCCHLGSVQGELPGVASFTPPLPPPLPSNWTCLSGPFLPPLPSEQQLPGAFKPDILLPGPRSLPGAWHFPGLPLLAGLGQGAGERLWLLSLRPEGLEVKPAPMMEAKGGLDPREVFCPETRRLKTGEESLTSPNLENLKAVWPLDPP
Procedure, shortened: as §1

ETV7 = biological target: T4, ETV7 (Homo sapiens, UniProt Q9Y603 1-341)
T4 sequence: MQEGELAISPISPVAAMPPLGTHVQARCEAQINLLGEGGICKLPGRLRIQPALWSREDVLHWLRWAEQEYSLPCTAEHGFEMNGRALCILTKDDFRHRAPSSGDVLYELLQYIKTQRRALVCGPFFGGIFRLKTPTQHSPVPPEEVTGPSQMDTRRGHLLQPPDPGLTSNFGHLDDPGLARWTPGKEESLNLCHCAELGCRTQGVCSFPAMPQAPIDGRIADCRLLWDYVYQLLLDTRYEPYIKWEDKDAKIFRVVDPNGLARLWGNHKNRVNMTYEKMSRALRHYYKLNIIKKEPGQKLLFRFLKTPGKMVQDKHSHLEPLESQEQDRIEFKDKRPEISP
Procedure, shortened: as §1

ETV6 = ETV6 (Homo sapiens, UniProt P41212 1-452)
Procedure, shortened: as §1

ELK1 = biological target: T5, ELK1 (Homo sapiens, UniProt P19419 1-428)
T5 sequence: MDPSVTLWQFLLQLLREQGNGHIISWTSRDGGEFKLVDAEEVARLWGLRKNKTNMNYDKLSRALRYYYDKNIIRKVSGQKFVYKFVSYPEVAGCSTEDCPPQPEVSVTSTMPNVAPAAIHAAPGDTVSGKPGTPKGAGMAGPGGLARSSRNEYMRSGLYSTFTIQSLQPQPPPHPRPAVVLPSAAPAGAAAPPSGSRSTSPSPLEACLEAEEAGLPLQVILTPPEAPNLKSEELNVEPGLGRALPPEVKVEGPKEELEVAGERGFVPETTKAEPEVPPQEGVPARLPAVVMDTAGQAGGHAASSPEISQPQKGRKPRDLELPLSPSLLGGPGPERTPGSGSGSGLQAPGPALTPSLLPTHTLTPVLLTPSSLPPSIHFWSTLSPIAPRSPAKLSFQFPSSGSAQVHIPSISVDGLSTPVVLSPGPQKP
Procedure, shortened: as §1

GABPA = biological target: T6, GABPA (Homo sapiens, UniProt Q06546 1-454)
T6 sequence: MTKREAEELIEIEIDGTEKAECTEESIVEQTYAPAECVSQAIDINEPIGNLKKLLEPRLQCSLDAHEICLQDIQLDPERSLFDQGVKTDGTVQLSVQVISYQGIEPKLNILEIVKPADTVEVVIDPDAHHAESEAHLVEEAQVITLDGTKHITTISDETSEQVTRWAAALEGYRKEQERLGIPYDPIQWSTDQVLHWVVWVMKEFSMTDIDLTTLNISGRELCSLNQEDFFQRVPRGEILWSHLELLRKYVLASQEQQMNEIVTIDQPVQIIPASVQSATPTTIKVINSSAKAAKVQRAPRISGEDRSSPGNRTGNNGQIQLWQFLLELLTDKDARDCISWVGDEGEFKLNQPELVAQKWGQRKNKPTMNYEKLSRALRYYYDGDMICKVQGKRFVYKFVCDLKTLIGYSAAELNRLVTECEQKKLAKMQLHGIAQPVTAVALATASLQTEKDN
Procedure, shortened: as §1

EHF = biological target: T7, EHF (Homo sapiens, UniProt Q9NZC4 1-300)
T7 sequence: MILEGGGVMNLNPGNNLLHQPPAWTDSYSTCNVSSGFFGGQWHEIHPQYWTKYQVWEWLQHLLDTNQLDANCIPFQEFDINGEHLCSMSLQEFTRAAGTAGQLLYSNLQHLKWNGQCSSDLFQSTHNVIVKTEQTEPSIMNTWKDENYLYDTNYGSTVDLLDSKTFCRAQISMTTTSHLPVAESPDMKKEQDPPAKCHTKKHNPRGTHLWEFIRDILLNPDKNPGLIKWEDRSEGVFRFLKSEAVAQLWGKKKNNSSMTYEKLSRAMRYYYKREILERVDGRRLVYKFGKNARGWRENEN
Procedure, shortened: as §1

SPIC = biological target: T8, SPIC (Homo sapiens, UniProt Q8N5J4 1-248)
T8 sequence: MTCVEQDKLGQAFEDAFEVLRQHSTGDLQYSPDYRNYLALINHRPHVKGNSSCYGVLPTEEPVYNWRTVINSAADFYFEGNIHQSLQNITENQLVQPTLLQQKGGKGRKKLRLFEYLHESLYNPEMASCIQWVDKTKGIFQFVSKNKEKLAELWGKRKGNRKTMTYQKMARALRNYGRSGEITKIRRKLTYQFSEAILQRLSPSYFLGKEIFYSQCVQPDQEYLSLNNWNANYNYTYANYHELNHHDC
Procedure, shortened: as §1

ERF = biological target: T9, ERF (Homo sapiens, UniProt P50548 1-548)
T9 sequence: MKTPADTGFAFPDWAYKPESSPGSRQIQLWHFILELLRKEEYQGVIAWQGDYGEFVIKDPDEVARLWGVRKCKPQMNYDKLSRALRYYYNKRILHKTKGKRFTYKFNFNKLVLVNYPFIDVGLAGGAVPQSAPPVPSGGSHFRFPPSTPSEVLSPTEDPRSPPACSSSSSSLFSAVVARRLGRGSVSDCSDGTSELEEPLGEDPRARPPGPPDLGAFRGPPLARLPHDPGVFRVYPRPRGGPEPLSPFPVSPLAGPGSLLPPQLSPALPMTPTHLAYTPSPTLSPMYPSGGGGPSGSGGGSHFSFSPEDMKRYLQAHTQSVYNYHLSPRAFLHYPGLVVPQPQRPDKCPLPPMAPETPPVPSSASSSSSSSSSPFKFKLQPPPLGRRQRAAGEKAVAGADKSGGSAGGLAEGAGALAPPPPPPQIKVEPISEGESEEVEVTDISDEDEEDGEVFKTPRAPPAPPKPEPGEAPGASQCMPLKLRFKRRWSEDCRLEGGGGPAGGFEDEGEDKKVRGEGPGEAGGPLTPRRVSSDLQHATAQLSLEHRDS
Procedure, shortened: as §1

ETS2 = biological target: T10, ETS2 (Homo sapiens, UniProt P15036 1-469)
T10 sequence: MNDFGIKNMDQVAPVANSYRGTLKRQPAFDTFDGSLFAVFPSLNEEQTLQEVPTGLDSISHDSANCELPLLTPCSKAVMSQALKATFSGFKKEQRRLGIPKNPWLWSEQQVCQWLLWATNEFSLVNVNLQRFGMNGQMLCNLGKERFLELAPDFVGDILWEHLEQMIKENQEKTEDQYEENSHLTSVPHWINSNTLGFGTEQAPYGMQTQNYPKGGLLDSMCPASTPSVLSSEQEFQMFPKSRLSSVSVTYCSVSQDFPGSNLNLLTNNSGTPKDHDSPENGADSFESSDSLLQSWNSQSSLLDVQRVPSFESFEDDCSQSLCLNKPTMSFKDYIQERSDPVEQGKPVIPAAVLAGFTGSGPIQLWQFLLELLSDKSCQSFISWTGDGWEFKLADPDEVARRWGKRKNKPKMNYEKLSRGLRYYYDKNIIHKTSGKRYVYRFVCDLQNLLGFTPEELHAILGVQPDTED
Procedure, shortened: as §1

SPDEF = biological target: T11, SPDEF (Homo sapiens, UniProt O95238 1-335)
T11 sequence: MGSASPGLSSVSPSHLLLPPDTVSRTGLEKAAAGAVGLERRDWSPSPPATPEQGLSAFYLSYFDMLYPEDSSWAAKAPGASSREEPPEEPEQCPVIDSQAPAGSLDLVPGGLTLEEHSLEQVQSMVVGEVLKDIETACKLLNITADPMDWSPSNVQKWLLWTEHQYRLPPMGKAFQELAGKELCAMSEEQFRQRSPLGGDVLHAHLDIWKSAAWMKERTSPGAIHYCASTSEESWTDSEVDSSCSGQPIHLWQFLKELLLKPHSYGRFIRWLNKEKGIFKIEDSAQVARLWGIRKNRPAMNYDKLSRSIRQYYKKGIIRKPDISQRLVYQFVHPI
Procedure, shortened: as §1

Chain of ETV5 (P41161 whole entry): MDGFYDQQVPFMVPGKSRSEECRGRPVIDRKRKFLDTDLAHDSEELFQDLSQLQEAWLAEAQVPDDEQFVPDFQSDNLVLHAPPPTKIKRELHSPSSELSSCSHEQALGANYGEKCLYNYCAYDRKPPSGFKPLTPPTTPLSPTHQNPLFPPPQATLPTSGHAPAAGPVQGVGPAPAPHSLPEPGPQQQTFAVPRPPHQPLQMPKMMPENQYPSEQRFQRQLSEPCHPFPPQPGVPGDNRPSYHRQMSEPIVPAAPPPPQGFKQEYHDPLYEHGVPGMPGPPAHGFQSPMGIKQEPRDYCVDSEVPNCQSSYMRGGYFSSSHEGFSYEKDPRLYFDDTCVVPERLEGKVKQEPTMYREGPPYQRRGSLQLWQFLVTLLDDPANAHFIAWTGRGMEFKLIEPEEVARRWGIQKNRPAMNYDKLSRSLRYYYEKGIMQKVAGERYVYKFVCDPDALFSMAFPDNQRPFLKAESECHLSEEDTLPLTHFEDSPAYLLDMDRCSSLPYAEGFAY
Chain of ETV1 (P50549 whole entry): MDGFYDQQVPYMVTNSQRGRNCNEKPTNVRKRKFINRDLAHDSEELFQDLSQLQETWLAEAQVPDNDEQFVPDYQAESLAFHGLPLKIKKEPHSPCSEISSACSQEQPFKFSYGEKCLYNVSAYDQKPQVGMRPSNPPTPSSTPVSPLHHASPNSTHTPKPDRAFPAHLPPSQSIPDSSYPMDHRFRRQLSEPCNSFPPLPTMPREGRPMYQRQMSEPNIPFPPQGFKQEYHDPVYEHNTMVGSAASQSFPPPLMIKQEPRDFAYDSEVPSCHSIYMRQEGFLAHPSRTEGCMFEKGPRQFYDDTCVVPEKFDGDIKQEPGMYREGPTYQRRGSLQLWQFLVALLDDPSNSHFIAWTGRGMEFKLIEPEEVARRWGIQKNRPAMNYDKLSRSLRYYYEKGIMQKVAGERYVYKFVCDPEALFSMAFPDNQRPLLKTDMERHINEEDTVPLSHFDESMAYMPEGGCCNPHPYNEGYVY
Chain of ETV6 (P41212 whole entry): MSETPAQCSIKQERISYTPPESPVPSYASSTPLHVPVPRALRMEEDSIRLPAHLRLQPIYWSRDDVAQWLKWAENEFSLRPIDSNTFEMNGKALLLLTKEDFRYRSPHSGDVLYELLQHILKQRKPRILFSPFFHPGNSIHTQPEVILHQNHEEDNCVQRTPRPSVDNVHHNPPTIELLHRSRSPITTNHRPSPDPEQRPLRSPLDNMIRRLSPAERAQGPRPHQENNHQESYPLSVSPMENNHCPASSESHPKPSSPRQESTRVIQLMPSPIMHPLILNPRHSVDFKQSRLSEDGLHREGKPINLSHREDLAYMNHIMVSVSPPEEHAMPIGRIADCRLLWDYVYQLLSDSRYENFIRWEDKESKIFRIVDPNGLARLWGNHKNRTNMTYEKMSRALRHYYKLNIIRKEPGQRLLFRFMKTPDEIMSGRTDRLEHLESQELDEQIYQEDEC

Row | Sequence | binding signal (ELK3) | binding signal (ETV5) | binding signal (ELK4) | binding signal (ETV1) | binding signal (ETV3L) | binding signal (ETV7) | binding signal (ETV6) | binding signal (ELK1) | binding signal (GABPA) | binding signal (EHF) | binding signal (SPIC) | binding signal (ERF) | binding signal (ETS2) | binding signal (SPDEF)
1 | AGCGGC | 1.03 fold enrichment (6-mer frequency, TF over GST control) | 1.03 fold enrichment (6-mer frequency, TF over GST control) | 1 fold enrichment (6-mer frequency, TF over GST control) | 1.09 fold enrichment (6-mer frequency, TF over GST control) | 1.01 fold enrichment (6-mer frequency, TF over GST control) | 1.01 fold enrichment (6-mer frequency, TF over GST control) | 1.15 fold enrichment (6-mer frequency, TF over GST control) |  |  |  |  |  |  | 
2 | ATAGGG | 1.06 fold enrichment (6-mer frequency, TF over GST control) | 1.03 fold enrichment (6-mer frequency, TF over GST control) | 1.06 fold enrichment (6-mer frequency, TF over GST control) |  |  | 1.09 fold enrichment (6-mer frequency, TF over GST control) |  | 1.01 fold enrichment (6-mer frequency, TF over GST control) | 1.03 fold enrichment (6-mer frequency, TF over GST control) | 1.01 fold enrichment (6-mer frequency, TF over GST control) | 1.08 fold enrichment (6-mer frequency, TF over GST control) | 1.14 fold enrichment (6-mer frequency, TF over GST control) | 1.01 fold enrichment (6-mer frequency, TF over GST control) | 1.01 fold enrichment (6-mer frequency, TF over GST control)

Reference: publication PMC7862700, “An all-to-all approach to the identification of sequence-specific readers for epigenetic DNA modifications on cytosine”
